Drawing on PubChem BioAssay AID493056 (National Center for Advancing Translational Sciences (NCATS), 2011), this text covers enhancement for 87 compounds.

Values joined by “and” are separate entries in the source; they are usually repeats but may differ in a detail not shown here. Equal entries are not always repeated. The whole screen tested about 360,000 compounds, of which about 2,400 (0.67%) were called active. Cut-off read from the data, not from the text of the source: active = enhancement above about 30%; inactive = the rest. For the sample, actives were picked, then their nearest neighbours and some compounds at random. Where a structure was tested more than once in an assay, its records may differ in their call.

Sequence of Thyrotropin-releasing hormone receptor (Homo sapiens) (P34981 whole entry, looked up): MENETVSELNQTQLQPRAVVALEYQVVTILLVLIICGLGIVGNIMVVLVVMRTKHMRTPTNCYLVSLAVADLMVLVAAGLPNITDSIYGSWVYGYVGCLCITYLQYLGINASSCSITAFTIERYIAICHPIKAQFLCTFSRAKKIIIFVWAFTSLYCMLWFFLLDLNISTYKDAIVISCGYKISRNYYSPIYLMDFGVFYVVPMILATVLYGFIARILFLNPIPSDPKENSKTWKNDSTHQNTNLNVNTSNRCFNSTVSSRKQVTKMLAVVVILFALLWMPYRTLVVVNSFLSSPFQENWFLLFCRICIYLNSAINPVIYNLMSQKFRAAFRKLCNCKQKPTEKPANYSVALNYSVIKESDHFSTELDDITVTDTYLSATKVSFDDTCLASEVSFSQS

In this assay the target is Thyrotropin-releasing hormone receptor (Homo sapiens) (UniProt P34981). The assay can be described thus: qHTS for Small Molecule Agonists and Allosteric Enhancers of Human TRH Receptor: Primary Screen for Enhancers. Note: 0% is about no effect. Particulars: TRHR cells, fluo-8 calcium fluorescence, EC20 TRH enhancement; at 2 µM; stronger effect = higher value. A digest of the protocol:
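TRHR-expressing cells loaded with fluo-8 calcium dye were read kinetically (ex 480/em 530) during compound addition, then stimulated with an EC20 of TRH (10 nM final). Enhancement of the Gq-mediated intracellular calcium response was scored.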
A general note: In qHTS, concentration-response curves come from the screen itself.
In the case of `COc1cccc(C(=O)NC2CCN(C#N)CC2)c1`, the enhancement was -0.807% (inactive).
As to `C[C@H](NC(=O)NCCc1ccccc1)C(=O)O`, the enhancement was 33.9% (active).
To `Cc1ccc(NNC(=O)c2cccs2)cc1Cl` belongs -3.86% (inactive); to `Cc1ccc(S(=O)(=O)NC(N)=NCCC[C@@H](NC(=O)CNC(=O)c2ccccc2)C(=O)Nc2cc(C(F)(F)F)ccc2Cl)cc1`, 2.23% (inactive).
The figure for `Cc1cc(C(=O)CCl)c(C)n1CC1COc2ccccc2O1` (configuration not stated) is 45.8% (active); for `CCOC(=O)/C(C#N)=C\c1c(C)cc(C)c(COC(C)=O)c1C` it is 14.9% (inactive).
The figure for `CCOc1ccc(CNC(=O)c2cc(-c3ccc(Cl)s3)nc3ccccc23)cc1` is 9.74% (inactive); for `CCCn1c2ccccc2c2cnn(CC(=O)NCC3CCN(Cc4ccc(C)cc4)CC3)c(=O)c21` it is 1.43% (inactive).
In the case of `C[n+]1ccc(C(=O)NCc2ccccc2)cc1`, the enhancement is -9.31% (inactive).
The figure for `Cc1ccc(C)c(NC(=O)CSC2=Nc3ccccc3N=C(c3ccc(F)cc3)C2)c1` is -0.667% (inactive); for `CC1=C(C)CC(C(=O)NC(C)CCc2ccccc2)C(C(=O)O)C1` (configuration not stated) it is 46.8% (active); for `S=C(Nc1ccc(Br)cc1Cl)NC1CCN(Cc2ccccc2)CC1` it is 1.92% (inactive).
The figure for `CN(Cc1ccccc1)c1ccc(-c2nc(-c3ccccc3)no2)cc1[N+](=O)[O-]` is 5.53% (inactive); for `Cc1cc(C)cc(NC(=O)CCCc2nc(-c3ccccc3Cl)no2)c1` it is -21.4% (inactive).
The figure for `COc1ccc(Cc2nc3ccc(C(=O)NCc4ccccc4Cl)cc3o2)cc1` is 3.9% (inactive); for `COc1ccc(N=Nc2c(-c3ccc(OC)cc3)[nH]oc2=O)cc1` it is 5.67% (inactive).
`O=c1c2cccnc2n(Cc2cccc(F)c2)c(=O)n1Cc1ccccc1Cl`: the enhancement is -4.81% (inactive).
With `CCOC(=O)Cc1csc(NC(=O)CN(C)S(=O)(=O)c2ccc3c(c2)CCC(=O)N3)n1`, the enhancement is 32.8% (active).
The figure for `O=S(=O)(c1ccccc1)c1nc(-c2ccc(Cl)cc2Cl)oc1N1CCCCC1` is 2.85% (inactive); for `CCOCCCNC(=O)c1c(NC(=O)Cc2coc3ccc(C)cc23)sc2c1CCC2` it is -1.11% (inactive).
As for `Cc1c(C(=O)NCc2ccccc2Br)oc2ccc3c(c12)C(=O)CC(C)(C)O3`, the enhancement is -2.29% (inactive).
To `O=C(C1Cc2ccccc2CN1C(=O)c1ccco1)N1CCN(c2ccccc2)CC1` (configuration not stated) belongs 36% (active).
Regarding `COc1ccc(CNC(=O)c2cc3cccc(OC)c3oc2=O)cc1`, the enhancement was 5.25% (inactive).
With `N#CN1CCC(NC(=O)c2ccc(F)cc2)CC1`, the enhancement was 1.17% (inactive).
The figure for `CSc1n[nH]c(=S)n1N` is 4.42% (inactive).
The figure for `COc1cc(NC(=O)c2noc3c2CSc2ccccc2-3)cc(OC)c1OC` is 4.94% (inactive); for `Cc1ccc(S(=O)(=O)N2CCN(C)CC2)cc1` it is 33.6% (active).
The figure for `O=S(=O)(c1ccccc1)c1nc(-c2ccccc2F)oc1NCc1cccnc1` is 0.0883% (inactive); for `CN1CCOc2cc(S(=O)(=O)N3CCN(S(=O)(=O)c4c(F)cccc4F)CC3)cnc21` it is -0.823% (inactive); for `O=C(Nc1ccc(-c2nc3cc(NC(=O)c4ccccc4Cl)ccc3o2)cc1)c1ccccc1Cl` it is -6.24% (inactive).
Take `CCOc1ccc(Nc2ncnc3scc(-c4ccc(OC)cc4)c23)cc1`: the enhancement was -0.508% (inactive).
The figure for `CN1CCN(c2oc(-c3ccc(COc4ccc(Cl)cc4)o3)nc2C#N)CC1` is 0.896% (inactive).
To `CCOc1ccc(N/C=C/C(=O)c2cc(OC)c(OC)c(OC)c2)cc1` belongs 36% (active); to `Cc1ccc(C)c(NC(=O)C2CCCN(S(=O)(=O)c3cn(C)cn3)C2)c1` (configuration not stated), 12.8% (inactive); to `CCc1ccc(NC(=O)CSc2nc3c([nH]c4ccccc43)c(=O)n2-c2cccc(OC)c2)cc1`, 2.51% (inactive).
With `CC1=CC(C)(C)N(C(=O)CSc2nccn2C)c2cc(C)ccc21`, the enhancement is -7.93% (inactive).
Turning to `CN(C)S(=O)(=O)c1ccc(C(=O)N(Cc2cccnc2)c2nc3c(F)cc(F)cc3s2)cc1`, the enhancement is -9.57% (inactive).
To `CCOC(=O)c1nn(-c2cccc(C)c2)cc1C(=O)c1ccccc1` belongs 11% (inactive); to `O=C(NCC(=O)N(CC1CCCO1)C(C(=O)NC1CCCCC1)c1ccccc1)c1ccco1` (configuration not stated), 35.9% (active); to `COc1ccc(CCN2C(=O)c3oc4cc(C)cc(C)c4c(=O)c3C2c2ccccc2F)cc1OC` (configuration not stated), -0.372% (inactive).
To `C1=C(N2CCOCC2)/C(=C/c2nc3ccccc3[nH]2)CC1` belongs 3.98% (inactive); to `O=C(NCCS(=O)(=O)N1CCN(c2ccc(F)cc2)CC1)c1ccccc1Br`, 1.15% (inactive); to `Cn1c(=O)c2c(SCC(=O)NCC3CCCO3)nc(-c3ccccc3F)nc2n(C)c1=O` (configuration not stated), -1.86% (inactive).
The figure for `Cc1ccc(CCNC(=O)c2ccc3c(c2)N(Cc2cc(C)ccc2C)C(=O)c2ccccc2S3=O)cc1` (configuration not stated) is 26.1% (inactive); for `CCCNC(=O)c1ccc(N2CCC3(CC2)CC(c2cccc(Br)c2)=NO3)c(NC(=O)c2ccco2)c1` it is 35.5% (active); for `COc1ccc(Cl)cc1NC(=O)CN(C)CC(=O)Nc1ccc2c(c1)OCO2` it is -3.24% (inactive).
`Cc1cccc(NC(=O)CSc2ncc(-c3ccccc3)[nH]2)c1C`: the enhancement is -2.76% (inactive).
The figure for `CCOc1ccc(C2C(C(=O)Nc3ccc(Cl)cc3)=C(C)Nc3nc(C(F)(F)F)nn32)cc1` (configuration not stated) is 10.8% (inactive); for `CC(C)(C)CN1CCNC(=O)C1CC(=O)NC1Cc2ccccc2C1` (configuration not stated) it is -4.71% (inactive).
The figure for `COc1ccc(/C(O)=C2/C(=O)C(=O)N(CCCN(C)C)C2c2ccccc2)cc1OC` (configuration not stated) is 7.56% (inactive); for `CC(C)C1Nc2c(C(=O)O)cccc2C(Nc2ccccc2C(=O)O)C1(C)C` (configuration not stated) it is 30.3% (active); for `CC(C)(C)OC(=O)N1CCC(c2c(C(=O)N3CCN(c4cccc(Cl)c4)CC3)cnn2-c2cccc(Cl)c2)CC1` it is -12.3% (inactive).
Take `COc1cccc(-n2ccn(CC(=O)NCc3ccc(C)cc3)c(=O)c2=O)c1`: the enhancement is 6.62% (inactive).
The figure for `O=c1[nH]oc(O)c1-c1ncc(C(F)(F)F)cc1Cl` is 0.0064% (inactive); for `CCn1c(SCC(=O)Nc2nccs2)nnc1-c1ccco1` it is 38% (active).
Take `COc1cccc(NC(=O)CN2C(=O)c3ccccc3Sc3ncccc32)c1`: the enhancement was 2.38% (inactive).
The figure for `Cc1ccc(C)c(CN2C(=O)c3ccccc3S(=O)c3ccc(C(=O)N4CCOCC4)cc32)c1` (configuration not stated) is 30.5% (active); for `CC(=O)Nc1ccc(S(=O)(=O)N2CCN(S(=O)(=O)c3cccs3)CC2)cc1` it is -0.8% (inactive); for `O=C(CSc1ncc(CO)n1Cc1ccc(F)cc1)NCc1ccco1` it is -2.31% (inactive).
To `O=C(CC(n1cncn1)C(Cl)(Cl)Cl)c1ccc([N+](=O)[O-])cc1` (configuration not stated) belongs 0.518% (inactive); to `CCC[C@@H]1C[C@@]1(CCC)[C@@H](NC(=O)c1ccccc1)c1ccc(C(=O)OC)cc1`, -1.9% (inactive).
The figure for `CC(=O)N1CCN(CC(=O)Nc2ccc(C)c(F)c2)CC1` is 47.8% (active); for `CC(CCc1ccccc1)NC(=O)c1cnc(Cl)c(Cl)c1` (configuration not stated) it is -11.8% (inactive); for `CCOc1ccc(-c2cc3nc(C4CCN(C(=O)OC(C)(C)C)CC4)c(C(=O)Nc4cccc(CC)c4)cn3n2)cc1` it is 12.9% (inactive).
Regarding `Cn1nnnc1Sc1ncnc2scc(-c3ccccc3[N+](=O)[O-])c12`, the enhancement is -1.81% (inactive).
The figure for `Cc1[nH]c2ccccc2c1C(=O)CN1CCCC(C)C1` (configuration not stated) is -2.86% (inactive); for `COc1cccc(NC(=O)CSC2=Nc3ccccc3C3=NC(CC(=O)NC4CCCCC4)C(=O)N23)c1` (configuration not stated) it is -3.86% (inactive).
The figure for `CCOC(=O)c1ccccc1NC(=O)CCc1c(C)nc2c(c1C)c(=O)n(C)c(=O)n2C` is -7.61% (inactive); for `O=C(CNC(=O)Cc1ccccc1)NCC(=O)OCC(=O)c1ccccc1Cl` it is -4.65% (inactive); for `CCCNC(=O)c1ccc(N2CCC3(CC2)CC(c2ccc(Cl)cc2)=NO3)c([N+](=O)[O-])c1` it is 0.894% (inactive).
To `CC1(C)Cc2c(C#N)c(SCc3nc4ccccc4[nH]3)nc(N3CCOCC3)c2CO1` belongs 34.4% (active).
Consider `O=C(Cn1c[n+](CC(=O)c2ccc([N+](=O)[O-])cc2)cn1)c1ccc([N+](=O)[O-])cc1`, for which the enhancement is -6.86% (inactive) and 34.2% (active).
On to `Nc1ncc(S(=O)(=O)Nc2ccc(OC(F)(F)F)cc2)cn1`, for which the enhancement was -5.87% (inactive).
The figure for `CCc1nc2ccccc2c(C(=O)OC2CCCCC2=O)c1C` (configuration not stated) is -2.51% (inactive); for `Cc1nn(Cc2ccc(F)cc2)c(C)c1NC(=O)c1cc(CC(C)C)on1` it is -1.79% (inactive); for `CCC(CC)c1nnc(NC(=O)C2=COCCO2)s1` it is 36.4% (active).
Regarding `O=C(CSc1cn(CC(=O)N2CCOCC2)c2ccccc12)Nc1ccccc1`, the enhancement was -5.59% (inactive).
To `CCc1nn(CC(=O)N2CCN(c3cccc(C(F)(F)F)c3)CC2)c(=O)c2cc3occc3n12` belongs 6.05% (inactive).
To `COC(=O)c1ccc(NC(=O)CCc2c(C)nc3c(c(C)nn3-c3ccc(C)cc3)c2C)cc1` belongs 0.187% (inactive).
In the case of `Cc1cc(Br)ccc1NC(=S)NC1CCCC1`, the enhancement was 36% (active).
To `CCc1[nH]nc(C(=O)N2CCCC(CO)(Cc3ccc(F)cc3F)C2)c1C` (configuration not stated) belongs -3.46% (inactive).
The figure for `CCC(CC)c1nnc(NC(=O)c2nn(C)c(=O)c3ccccc23)s1` is 6.49% (inactive); for `COc1ccc(CCNC(=O)c2cn(C)c3ccc(S(=O)(=O)N(C)C4CCCCC4)cc3c2=O)cc1OC` it is -14.3% (inactive).
Regarding `CC(C)(C)n1nc2c(c1NC(=O)c1cc3ccccc3o1)CSC2`, the enhancement is 1.55% (inactive).
To `COc1ccc(-c2noc(CCC(=O)N(C)c3ccccc3C)n2)cc1` belongs 6.52% (inactive); to `Cc1ccc(S(=O)(=O)N2CCN(CC(=O)N/N=C/c3ccc(Br)s3)CC2)cc1`, 47.7% (active); to `C=CCO/N=C/C1=C(O)C(C(=O)OC)C(C)(C)CC1=O` (configuration not stated), -2.52% (inactive).
